PAFAH1B2 FP inh: blocks human PAF acetylhydrolase 1b catalytic subunit 2. inhibition, % at 3.39 µM. hit rate 1.2% among 340,000. P68402. recombinant PAFAH1B2, FP-rhodamine activity probe, fluorescence polarization;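 active means inhibition above the mean of all tested compounds plus 3 SD, cut at about 24% in these data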
Target sequence (P68402 whole entry, looked up): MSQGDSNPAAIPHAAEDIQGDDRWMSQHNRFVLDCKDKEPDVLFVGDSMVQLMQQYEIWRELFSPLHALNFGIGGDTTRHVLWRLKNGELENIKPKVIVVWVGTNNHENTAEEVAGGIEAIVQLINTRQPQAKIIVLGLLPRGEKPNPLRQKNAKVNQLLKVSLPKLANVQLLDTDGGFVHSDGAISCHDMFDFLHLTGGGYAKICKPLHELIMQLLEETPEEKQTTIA
TCR-CD3 inh: blocks the human TCR-CD3 interaction; TAMRA-labeled TCR probe fluorescence, biochemical; inhibition, % at 9.4 µM; hit rate 0.37% among 360,000; AID 651800; in the data active means inhibition above about 19%;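 further: recombinant mutant TCR 2C K166C tagged with TAMRA read by polarization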
pPAFAH inh: inhibitors of human plasma PAF acetylhydrolase (pPAFAH). Q13093. recombinant pPAFAH, FP-rhodamine probe fluorescence polarization. inhibition, % at 3.39 µM. hit rate 1.5% among 330,000;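 active means inhibition above the mean inhibition across the screen plus 3 SD, cut at about 25% in these data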;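 further: inhibitors block binding of the rhodamine activity-based probe so polarization drops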
Target sequence (Q13093 whole entry, looked up): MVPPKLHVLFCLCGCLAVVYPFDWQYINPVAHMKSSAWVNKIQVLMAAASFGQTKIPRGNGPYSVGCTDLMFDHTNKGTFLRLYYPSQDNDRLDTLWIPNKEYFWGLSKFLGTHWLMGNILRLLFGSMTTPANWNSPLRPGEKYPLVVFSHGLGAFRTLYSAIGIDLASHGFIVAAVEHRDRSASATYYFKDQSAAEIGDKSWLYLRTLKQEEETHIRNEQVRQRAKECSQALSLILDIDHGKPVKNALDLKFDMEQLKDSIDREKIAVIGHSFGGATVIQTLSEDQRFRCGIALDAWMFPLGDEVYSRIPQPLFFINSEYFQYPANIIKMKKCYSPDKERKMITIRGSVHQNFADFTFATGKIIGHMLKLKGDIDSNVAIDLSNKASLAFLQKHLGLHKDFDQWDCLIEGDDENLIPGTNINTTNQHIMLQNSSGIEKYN
PAFAH2 inh: PAFAH2 (human) inhibition; inhibition, % at 3.39 µM; AID 492956; Q99487; hit rate 0.99% among 340,000; recombinant PAFAH2, FP-rhodamine activity probe, fluorescence polarization;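 active means inhibition above the mean over all tested compounds plus 3 SD, cut at about 30% in these data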;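 further: inhibitors block probe labeling of enzyme so polarization drops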
PAFAH1B3 inh: blocks human PAF acetylhydrolase 1B catalytic subunit 3. recombinant PAFAH1B3, FP-rhodamine probe, fluorescence polarization. inhibition, % at 3.39 µM. hit rate 0.28% among 340,000;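 active means inhibition above the screen-wide average of all tested compounds plus 3 SD, cut at about 25% in these data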
PAFAH2 FP conf: confirmation of human PAFAH2 inhibitors; shares compounds with PAFAH2 inh; recombinant PAFAH2, FP-rhodamine activity probe, fluorescence polarization; inhibition, % at 3.39 µM; hit rate 65% among 2,300; AID 493030;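 active means mean inhibition over three repeats above a set limit taken from the earlier primary screen, cut at about 30% in these data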;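 further: inhibitor blocks binding of rhodamine activity probe so polarization falls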
Each line names hits and unclear results; the compound was inactive in the other large screens (follow-up assays come after a bar, where shown). Most compounds without a hit are left out; they make up all but 2.7% or so of the library.

O=C(COC(=O)c1ccccc1C(=O)c1ccccc1)NCCc1ccc(Cl)cc1Cl	PAFAH2 inh 70.9 | PAFAH2 FP conf 58.0
O=C(O)/C=C/C(=O)NCCNc1ncc(C(F)(F)F)cc1Cl	PAFAH2 inh 54 | PAFAH2 FP conf 38
Cc1ccc(C(=O)NC(C#N)=C(Cl)Cl)cc1	none (no result: PAFAH1B2 FP inh, pPAFAH inh, PAFAH2 inh, PAFAH1B3 inh)
COc1cc(NC(=O)COC(=O)C2CC2)c(C)cc1[N+](=O)[O-]	PAFAH2 inh 46 | PAFAH2 FP conf inactive
C/C=C/c1ccc(OCC(=O)O)c(OC)c1	none
Cc1ccc(C(=O)OCC(=O)Nc2ccc3c(c2)OCO3)o1	PAFAH2 inh 62 | PAFAH2 FP conf 60
CC(O)CC(C(=O)NNc1ccccc1)C(=O)NNc1ccccc1 (stereo unspecified)	none
COc1ccc(CN2C(=O)c3cccnc3C2=O)cc1S(=O)(=O)N1CCOc2ccc(Cl)cc21	PAFAH2 inh 30 | PAFAH2 FP conf inactive
CCOc1ccc(CN(C)C(C)C(=O)NCCc2ccc(F)cc2)cc1 (stereo unspecified)	none
Cc1ccc(C(=O)OCC(=O)NC(=O)c2cccn2C)cc1	PAFAH2 inh 47 | PAFAH2 FP conf 38
COc1ccc(C2SCC(=O)N2Cc2ccccc2)cc1 (stereo unspecified)	none
Cc1nn(-c2ccccc2)c(C)c1/C=C/C(=O)OCC(=O)Nc1ncc(Cl)cc1Cl	PAFAH2 inh 49 | PAFAH2 FP conf 55
O=C1c2cccc3cccc(c23)C(=O)N1OS(=O)(=O)c1ccc(Cl)cc1	PAFAH2 inh 33 | PAFAH2 FP conf 34
Cc1cccc(C)c1N1CCN(C(=O)N2CCOCC2)CC1	PAFAH2 inh 44 | PAFAH2 FP conf 44
NC(=O)COC(=O)c1ccc(Cl)c(S(=O)(=O)N2CCCCCC2)c1	none
O=C(NCC1CCCO1)C(Cc1ccccc1)N1C(=O)C2C3C=CC(C4CC34)C2C1=O (stereo unspecified)	PAFAH2 inh 42.5 | PAFAH2 FP conf inactive
O=C1c2nc3ccccn3c2C(=O)N1Cc1ccccc1	PAFAH2 inh 38 | PAFAH2 FP conf inactive
O=C(COC(=O)c1ccccc1C(=O)N1CCN(c2ccccc2)CC1)Nc1ccccc1	PAFAH2 inh 63 | PAFAH2 FP conf 60
COc1cccc(S(=O)(=O)NCc2ccc(C(=O)N3CCN(C)CC3)cc2)c1	none (no result: pPAFAH inh)
O=C(COC(=O)c1ccc(F)c(S(=O)(=O)N2CCOCC2)c1)NCc1ccc(F)cc1	PAFAH2 inh 33 | PAFAH2 FP conf inactive
COc1ccc(C(=O)OCC(=O)Nc2cc(S(=O)(=O)N3CCOCC3)ccc2N2CCCC2)cc1	PAFAH2 inh 38 | PAFAH2 FP conf 33
Cc1cccc(NC(=O)COC(=O)c2ccc(C)c(S(=O)(=O)N3CCCCC3)c2)c1	PAFAH2 inh 42 | PAFAH2 FP conf 38
O=C(CCc1c[nH]c2ccccc12)Nc1ccc(Nc2ccccc2)cc1	none (no result: PAFAH1B2 FP inh, pPAFAH inh, PAFAH2 inh, PAFAH1B3 inh)
O=C(O)CCCN1C(=O)/C(=C/c2ccc(-c3nc4ccccc4s3)o2)SC1=S	PAFAH2 inh 50.0 | PAFAH2 FP conf 50.5
Cc1ccc(S(=O)(=O)N2CCC(=O)N(CCOC(=O)Nc3ccc(C)c(C)c3)CC2)cc1	none
Cc1c(C(=O)OCC(=O)NC2CCCCC2)oc2ccccc12	PAFAH2 inh 46 | PAFAH2 FP conf 48
O=C(NCc1ccccc1)[C@@H]1CCCN1C(=O)[C@H]1CCCN1C(=O)c1ccc(Cl)cc1	none (no result: PAFAH1B2 FP inh, pPAFAH inh, PAFAH2 inh, PAFAH1B3 inh)
CCCCNC(=O)COC(=O)c1ccc(NC(C)=O)cc1	PAFAH2 inh 69.8 | PAFAH2 FP conf 53.8
O=c1cc(C(F)(F)F)nc(SCc2cccc3ccccc23)[nH]1	PAFAH2 inh 51 | PAFAH2 FP conf 31
CCc1ccccc1NC(=O)COC(=O)C1C2CC3OC(=O)C1C3C2 (stereo unspecified)	PAFAH2 inh 40 | PAFAH2 FP conf 31
CCOC(=O)C1=CN(Cc2ccco2)S(=O)(=O)NC1c1ccc(Br)cc1F (stereo unspecified)	none | PAFAH2 FP conf inactive
CCC(CO)Oc1cc(NC(=O)Cc2ccccc2F)c2ncn(C(C)C)c2c1 (stereo unspecified)	PAFAH2 inh 40 | PAFAH2 FP conf inactive
COc1ccc(-n2nnnc2SCC(=O)N2CCCC2=O)cc1	none
Cc1ccc(C(=O)OCC(=O)Nc2ccccc2)cc1S(=O)(=O)N1CCCCC1	PAFAH2 inh 50 | PAFAH2 FP conf 36
O=C(COC(=O)c1ccncc1)NCCCc1ccccc1	none
O=C(Cc1ccccc1)NCCc1ccc(Cl)cc1Cl	none (no result: TCR-CD3 inh)
O=S(=O)(c1ccc(-c2csc(Nc3ccc(Br)cc3)n2)cc1)N1CCCC1	PAFAH2 inh 30 | PAFAH2 FP conf inactive
CN(C)S(=O)(=O)c1cccc(C(=O)OCC(=O)NCc2ccccc2)c1	PAFAH2 inh 30 | PAFAH2 FP conf inactive
O=C(COC(=O)c1ccco1)Nc1ccccc1[N+](=O)[O-]	PAFAH2 inh 41 | PAFAH2 FP conf inactive
CC(C)(C)NC(=O)COC(=O)/C=C/c1ccc(F)cc1	PAFAH2 inh 65 | PAFAH2 FP conf 47
Cc1cccc(NC(=O)COC(=O)c2ccc3nc(C)c(C)nc3c2)c1	PAFAH2 inh 71 | PAFAH2 FP conf 49
Cc1ccc(/C=C2\SC(=S)N(NS(=O)(=O)c3ccc(C)cc3)C2=O)cc1	none
O=c1oc(-c2ccccc2)nc2sc3c(c12)CCC3	PAFAH2 inh 72 | PAFAH2 FP conf 74
Cc1cc(NC(=O)COC(=O)C2CC2)ccc1Br	PAFAH2 inh 77 | PAFAH2 FP conf 74
O=C(c1cc(-c2ccccc2Cl)on1)N1CCCC1	PAFAH2 inh 36 | PAFAH2 FP conf 35
O=C(CSc1ccccn1)Nc1ccc2[nH]c(=O)[nH]c2c1	none
Cc1ccc(C(=O)N/N=C\c2ccc(Br)o2)o1	none
Cc1ccc(C(=O)OCC(=O)NC(C)C)cc1S(=O)(=O)N1CCOCC1	PAFAH2 inh 32 | PAFAH2 FP conf inactive
O=C(OCc1c(F)cccc1Cl)c1cnc2ccccc2n1	none
O=S(=O)(CC(c1ccccc1)N1CCCCC1)c1ccc(Cl)cc1 (stereo unspecified)	none (no result: PAFAH1B2 FP inh, PAFAH2 inh, PAFAH1B3 inh)
CC(C(=O)NCc1cccs1)N1CCN(S(=O)(=O)c2ccc3c(c2)OCCCO3)CC1 (stereo unspecified)	none (no result: pPAFAH inh)
O=C(NCC(=O)N1CCCC(C(F)(F)F)C1)c1cccs1 (stereo unspecified)	none (no result: pPAFAH inh)
O=C(Nc1ccccc1C(=O)NCCc1ccccc1)c1cnccn1	PAFAH2 inh 32 | PAFAH2 FP conf inactive
Cc1ccc(NC(=O)c2cc(N3C(=O)C=CC3=O)ccc2N2CCOCC2)cc1	none (no result: pPAFAH inh)
CCc1cc(=O)[nH]c(SCc2cccc3ccccc23)n1	PAFAH2 inh 61 (no result: TCR-CD3 inh) | PAFAH2 FP conf 51
